# In PubChem BioAssay AID492948 (National Center for Advancing Translational Sciences (NCATS), 2010):
# Inconclusive results are not listed. Values without a mark were called inactive. Active and inactive are the calls of the source. Calls follow the shape of the dose curve; as a rule, active = well fitted activation curve with a large enough effect; inconclusive = small, poorly fitted or top-dose-only effect; inactive = no such curve, though single readings can be large or run the other way.
# Assay: qHTS Assay for Agonists of the Relaxin Receptor RXFP1: V1B Hit Validation;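 also: counter-screen in HEK293 cells expressing V1B rather than RXFP1 for selectivity; nearly all actives have a fitted effect of over 65% in size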;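 as to activation: cAMP accumulation with PDE4 inhibitor Ro 20-1724 present during compound exposure; 0% = buffer alone basal and 100% = 29 nM porcine relaxin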
# Conditions: HEK293 V1B cells, cAMP TR-FRET, 30 min; series mostly up to 115 µM; activation: at the top concentration
# How it was run: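 TR-FRET cAMP readout (ex 320, em 615/665 nm) after 30 min RT lysis with d2-cAMP/cryptate antibody. Before that: HEK293 cells, compounds 30 min 37C, Ro 20174 present. Hill-fit EC50s.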
# Potency is read from the fitted curve at half-maximal effect.
SMILES,Potency,activation
O=C(Cn1cnc2c(nnn2-c2ccc(F)cc2)c1=O)NCC1CCCO1 (stereo not drawn),8.7 µM (active),–
NC(=O)c1ccccc1NC(=O)CC12CC3CC(CC(C3)C1)C2,–,1.11% [at 127 µM]
Cc1cccc(NC(=O)c2ccccc2NC(=O)C2CCCCC2)c1C,–,-3.76% [at 127 µM]
Nc1ncnc2c1ncn2C1OC(CO)C(O)C1O (stereo not drawn),9.77 µM (active),–
CCOc1ccc2cc(C#N)c(SCC(=O)NC(C)CC)nc2c1 (stereo not drawn),5.48 µM (active),–
Cc1cc(C(=O)COC(=O)Cn2cnc3c2c(=O)n(C)c(=O)n3C)c(C)n1C,13.8 µM (active),–
Cc1ccc(-n2c(=S)[nH]c3sc4c(c3c2=O)CCC4)cc1,6.15 µM (active),–
CN1C(=O)c2ccc(C(=O)Nc3ccc(Br)cn3)cc2C1=O,21.8 µM (active),–
Cn1c(=O)c2c(ncn2CC(=O)N/N=C/c2cn[nH]c2-c2ccc(F)cc2)n(C)c1=O,21.8 µM (active),–
O=C(O)CSc1ccnc2cc(Cl)ccc12,21.8 µM (active),–
Cc1nn(CCCC(=O)NCc2ccc(F)cc2)c(=O)c2nccn12,38.9 µM (active),–
CC1CCCN(C(=O)COC(=O)CNC(=O)c2sc3ccccc3c2Cl)C1 (stereo not drawn),8.68 µM (active),–
Cc1ccccc1OCC(=O)Nc1sc(C(=O)Nc2cccc(C)c2C)c(C)c1C#N,6.15 µM (active),–
COc1ccc(C(=O)Nc2ccc(S(=O)(=O)Nc3onc(C)c3C)cc2)c(OC)c1,14.9 µM (active),–
CC(C)(C)C(=O)Nc1ccccc1C(=O)NCc1ccco1,–,1.03% [at 127 µM]
CN(C)S(=O)(=O)c1ccc(C(=O)OCC(=O)Nc2cccnc2Cl)cc1,19.4 µM (active),–
COC(=O)c1sc(N2C(=O)C(O)=C(C(=O)c3ccc(C)o3)C2c2ccc(F)cc2)nc1C (stereo not drawn),2.75 µM (active),–
O=C(Nc1ccccc1)c1ccccc1NC(=O)C1CCCCC1,–,-0.678% [at 127 µM]
c1ccc(COn2nnc3ccccc32)c(COn2nnc3ccccc32)c1,–,7.79% [at 44.9 µM]

SMILES,Potency,activation
NCCNC(=O)Cc1ccc(NC(=O)Cc2ccc(Nc3ncnc4c3ncn4[C@@H]3O[C@H](CO)[C@@H](O)[C@H]3O)cc2)cc1,2.75 µM (active),–
CC(C)Oc1ccc(S(=O)(=O)N2CCOCC2)cc1NC(=O)c1cc([N+](=O)[O-])ccc1N1CCOCC1,37.5 µM (active),–
CC(=O)C1C(c2ccccc2)c2c(noc2C)CC1(C)O (stereo not drawn),–,-3.38%
CCCn1c(SCC(=O)Nc2ccc(NC(C)=O)cc2)nc2c1c(=O)n(C)c(=O)n2C,38.9 µM (active),–
COc1ccccc1NC(=O)CCCc1nnc2n(C)c(=O)c3sccc3n12,13.8 µM (active),–
O=C(Nc1ccccc1C(=O)NCc1ccccc1)c1ccco1,–,-0.271% [at 127 µM]
Cc1cccc(-c2nnc(SCC(=O)NC3CC3)n2C)c1,–,-32.2%
COc1ccc(-n2nnc3c(=O)n(CC(=O)NCC4CCCO4)cnc32)cc1 (stereo not drawn),9.74 µM (active),–
Cc1ccc(-n2nnc3c(=O)n(CC(=O)NCC4CCCO4)cnc32)cc1 (stereo not drawn),24.5 µM (active),–
C[C@H](Cc1ccccc1)Nc1ncnc2c1ncn2[C@@H]1O[C@H](CO)[C@@H](O)[C@H]1O,21.9 µM (active),–
Cc1cc(C)nc(NS(=O)(=O)c2ccc(N3C(=O)c4ccccc4C3=O)cc2)n1,29.8 µM (active),–
COc1ccc(S(=O)(=O)Nc2ccccn2)c(C)c1C,–,5.21% [at 44.9 µM]
CCCN(CCC)S(=O)(=O)c1cc(CN2C(=O)c3cccnc3C2=O)ccc1OC,30.9 µM (active),–
CCN(CC)S(=O)(=O)c1cccc(N=Nc2c(O)c3ccccc3oc2=O)c1,27.5 µM (active),–
CC(C)c1ccccc1NC(=O)c1ccccc1NC(=O)C1CCCCC1,–,8.65% [at 127 µM]
CCN(CC)S(=O)(=O)c1ccc2c(c1)N(CC(=O)Nc1cccnc1Cl)C(=O)CO2,17.3 µM (active),–
COC(=O)[C@@H]1C[C@@]2(O)[C@H](O)[C@H](O)[C@H](O)C[C@H]2N1Cc1cc(F)ccc1F,–,3.86%
Cc1cc2nc3ccc(=[N+](C)C)cc-3sc2cc1N,–,-4.25%
COc1cccc(CNC(=O)c2ccc(CS(=O)Cc3ccc(C)cc3)o2)c1 (stereo not drawn),–,1.42% [at 44.9 µM]
